PubChem BioAssay AID1159580 (chemical genetic matrix, 2015)
Several values for one entry are separate records, joined by “and”; a condition that tells them apart may be missing. Equal values may be shown once. About 2,000 (36%) of roughly 5,500 compounds were called active. Another 18% or so got no clear call; they are omitted. Cut-off read from the data, not from the text of the source: active = normalized growth mostly below about 0.91 (no sharp cut-off); inconclusive = no clear call, values can overlap the other calls; inactive = mostly above about 0.92. The list shows a part of the results.

Assay: chemical genetic growth profiling, strain panel (AID 1159580);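 note: tested at 20 µM; growth read once vehicle control cultures reached saturation at 30 °C; 1 = growth at the plate median or of vehicle wells; lower values mean less growth of the strain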
Conditions: S. cerevisiae deletion strains, growth OD

Measured: normalized growth

CC[C@@H](CO)NC(=O)[C@@H]1C=C2c3cccc4[nH]cc(c34)C[C@H]2N(C)C1
inactive: locus YAL013W, strain DEP1, hits give low values 0.989 | locus YAL021C, strain ccr4, hits give low values 1 | locus YAL026C, strain drs2, hits give low values 0.996 | locus YAL030W, strain snc1, hits give low values 0.997 | locus YBL061C, strain skt5, hits give low values 0.999 | locus YBR009C, strain hhf1, hits give low values 0.992 | locus YBR021W, strain FUR4, hits give low values 1 | locus YBR023C, strain chs3, hits give low values 0.997 | locus YBR171W, strain sec66, hits give low values 0.998 | locus YBR229C, strain ROT2, hits give low values 0.99 | locus YBR231C, strain swc5, hits give low values 0.988 | locus YBR279W, strain paf1, hits give low values 0.996 | locus YCL011C, strain gbp2, hits give low values 1 | locus YCL016C, strain dcc1, hits give low values 0.994 | locus YCL029C, strain bik1, hits give low values 0.984 | locus YCL069W, strain vba3, hits give low values 1 | locus YCR088W, strain abp1, hits give low values 0.998 | locus YDL005C, strain med2, hits give low values 1 | locus YDL035C, strain GPR1, hits give low values 1 | locus YDL040C, strain nat1, hits give low values 0.997 | locus YDL074C, strain BRE1, hits give low values 1.02 | locus YDL101C, strain DUN1, hits give low values 0.993 | locus YDL134C, strain PPH21, hits give low values 0.98 | locus YDL185W, strain tfp1, hits give low values 0.981 | locus YDL192W, strain arf1, hits give low values 0.988 | locus YDR001C, strain nth1, hits give low values 0.998 | locus YDR069C, strain doa4, hits give low values 0.995 | locus YDR101C, strain arx1, hits give low values 0.995 | locus YDR137W, strain rgp1, hits give low values 0.995 | locus YDR150W, strain NUM1, hits give low values 1 | locus YDR159W, strain sac3, hits give low values 0.992 | locus YDR162C, strain NBP2, hits give low values 1.02 | locus YDR195W, strain ref2 0.942 | locus YDR297W, strain sur2, hits give low values 0.994 | locus YDR318W, strain mcm21, hits give low values 0.982 | locus YDR334W, strain swr1, hits give low values 1 | locus YDR335W, strain msn5, hits give low values 0.999 | locus YDR388W, hits give low values 0.99 | locus YDR392W, strain spt3, hits give low values 0.995 | locus YDR502C, strain sam2, hits give low values 1 | locus YEL003W, strain gim4, hits give low values 0.998 | locus YEL037C, strain rad23, hits give low values 1 | locus YEL061C, strain CIN8 (second series), hits give low values 1 | locus YEL061C, strain CIN8, hits give low values 0.998 | locus YER015W, strain faa2, hits give low values 0.99 | locus YER016W, strain bim1, hits give low values 0.993 | locus YER110C, hits give low values 0.977 | locus YER111C, strain swi4, hits give low values 1 | locus YER155C, strain BEM2 (second series), hits give low values 0.961 | locus YER155C, strain BEM2, hits give low values 1 | locus YER167W, strain BCK2, hits give low values 0.974 | locus YFR010W, strain ubp6, hits give low values 0.985 | locus YGL078C, strain dbp3, hits give low values 0.998 | locus YGL086W, strain mad1, hits give low values 0.959 | locus YGL167C, strain pmr1, hits give low values 1.01 | locus YGL173C, strain kem1, hits give low values 0.995 | locus YGL227W, strain vid30, hits give low values 0.991 | locus YGL240W, strain doc1, hits give low values 0.981 | locus YGL248W, strain PDE1, hits give low values 0.986 | locus YGL253W, strain hxk2, hits give low values 1.01 | locus YGR078C, strain PAC10, hits give low values 0.994 | locus YGR135W, strain pre9, hits give low values 0.958 | locus YGR229C, strain SMI1, hits give low values 0.961 | locus YGR252W, strain gcn5, hits give low values 0.949 | locus YHR013C, strain ard1, hits give low values 1.02 | locus YHR027C, strain rpn1, hits give low values 1 | locus YHR030C, strain SLT2, hits give low values 0.99 and 1.07 | locus YHR079C, strain IRE1 (second series), hits give low values 0.991 | locus YHR079C, strain IRE1, hits give low values 1.07 | locus YHR094C, strain hxt1, hits give low values 0.985 | locus YHR129C, strain ARP1, hits give low values 0.989 | locus YHR142W, strain chs7, hits give low values 1.01 | locus YHR200W, strain rpn10, hits give low values 0.978 | locus YIL066C, strain RNR3, hits give low values 0.983 | locus YIL073C, strain SPO22, hits give low values 0.945 | locus YIL125W, strain kgd1, hits give low values 0.998 | locus YIR030C, strain dcg1, hits give low values 0.991 | locus YJL092W, strain hpr5, hits give low values 0.995 | locus YJL095W, strain BCK1 (second series), hits give low values 0.995 | locus YJL095W, strain BCK1, hits give low values 0.981 and 1.04 | locus YJL115W, strain asf1, hits give low values 0.995 | locus YJL129C, strain trk1, hits give low values 0.999 | locus YJL134W, strain LCB3, hits give low values 0.992 | locus YJL154C, strain vps35, hits give low values 0.998 | locus YJL164C, strain tpk1, hits give low values 0.991 | locus YJL166W, strain qcr8, hits give low values 0.947 | locus YJL168C, strain set2, hits give low values 0.984 | locus YJL187C, strain SWE1 (second series), hits give low values 0.996 | locus YJR043C, strain POL32, hits give low values 0.975 | locus YJR066W, strain TOR1, hits give low values 0.999 | locus YJR075W, strain HOC1, hits give low values 1.02
